Test results from PubChem BioAssay AID588475 (Sanford-Burnham Center for Chemical Genomics, 2011).
The campaign covered roughly 350,000 compounds. About 2,100 (0.6%) were called active. What follows is part of a selection rich in actives, with near analogues and random picks from the rest. A number with no mark means an inactive call.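 Rule for the calls: active = inhibition of the ligand-induced calcium signal above about 50% at the single tested concentration (limit read from the data); inactive = the rest.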

Assay: antagonists of CRF-BP/CRF-R2 complex, primary screen, cell-based, HEK293, calcium dye fluorescence, uHTS (AID 588475)
Details: CRF-induced calcium fluorescence, at 11.8 µM, hits give high values

SMILES	inhibition
O=C(CCN1C(=O)c2ccccc2C1=O)Nc1cccc(F)c1	-0.74%
O=C(CN1CCC(NC(=O)Nc2ccccc2)CC1)Nc1cccc([N+](=O)[O-])c1	13.2%
NC(=O)C1(N2CCCCC2)CCN(C2CC(=O)N(Cc3ccc(N4CCCC4=O)cc3)C2=O)CC1 (configuration not stated)	-8.44%
O=C(NCCS(=O)(=O)c1ccc(Br)cc1)c1ccccc1Cl	71.2% (active)
COc1ccc(Br)cc1/C=N/Nc1ccc(S(=O)(=O)Nc2ccccc2C(=O)O)cc1[N+](=O)[O-]	14.6%
O=C(Cc1ccc(Br)cc1)NCCc1ccccc1	-0.6%
CCOc1ccc(NC(=O)COc2ccc(C(=O)N3CCC(C(N)=O)CC3)cc2OC)cc1	-31.7%
CC(C)(C)c1ccc(/C=C2\SC(=O)N=C2N)cc1	9.93%
Cc1cc(C(=O)OC(C)C(=O)NC2CCCCC2C)c(C)o1 (configuration not stated)	-2.53%
CSc1nnc(NC(=O)c2nc(S(=O)(=O)Cc3ccc(C)cc3)ncc2Cl)s1	25.7%
Cc1cccc(OCCC(=O)Nc2cc(S(=O)(=O)N3CCCCC3)ccc2N2CCOCC2)c1	-1.67%
COc1cccc(CNC(=O)CCC2CCCN(C(=O)c3ccc(F)c(Cl)c3)C2)c1 (configuration not stated)	6.37%
CCc1nnc(NC(=O)CSc2nc(SC)ns2)s1	-5.79%
COc1ccccc1C1=CC(=O)CCC1	9.84%
Cc1ccc(SC(CC(=O)c2ccc(C(C)(C)C)cc2)C(=O)O)cc1 (configuration not stated)	-15.1%
CN(C)c1ccc(/C=C2\NC(=S)N(Cc3ccccc3)C2=O)cc1	-149%
COc1ccc(CCNC(=O)C2CCN(c3nn4c(=O)cc(C)nc4s3)CC2)cc1OC	-3.66%
CCc1nc2ccccc2n(CCOCCOCCn2c(=O)c(CC)nc3ccccc32)c1=O	-9.64%
CN(C)S(=O)(=O)c1ccc(C(=O)NCC(C)(C)N2CCOCC2)cc1	15.6%
COC(=O)c1ccc(Cc2ccccc2)o1	53% (active)
Cc1cc(=O)oc2c(C(=O)c3ccccc3)c(OCC(N)=O)ccc12	21.9%
COc1ccc(Cn2c(O)c(/C=C3/C=CC=N3)c(=O)[nH]c2=O)cc1	0.93%
O=C1CCCCC1C(=O)c1ccccc1 (configuration not stated)	52.8% (active)

SMILES	inhibition
COCC(C)n1c(SCC(=O)NC2CCCCC2C)nc2ccccc2c1=O (configuration not stated)	6.09%
O=C(N[C@H]1C/C=C\C(c2cccc(F)c2)N(Cc2ccccc2)C(=O)C1)OCC1c2ccccc2-c2ccccc21 (some centres not stated)	98.1% (active)
Cc1cccc(C(=O)C(O)(c2ccccc2)C2CCCCC2=O)c1 (configuration not stated)	-14%
CN(C(=O)c1cccc(NC(=O)Cc2ccc([N+](=O)[O-])cc2)c1)C1CCC1	10.4%
CC(C)c1ccc2c(c1)c(SC(C)(C)C)c(CC(C)(C)C(=O)O)n2Cc1ccc(Cl)cc1	54.3% (active)
COCC(C)n1c(SCc2ccc(C(=O)OC)o2)nc2ccccc2c1=O (configuration not stated)	51.9% (active)
Clc1ccc(Cl)c(Oc2ccc(Oc3nc(Cl)ccc3Cl)cc2)n1	55.5% (active)
COc1ccc([N+](=O)[O-])cc1N(CC(O)Cn1nnc2ccccc21)S(=O)(=O)c1ccc(C)cc1 (configuration not stated)	67.3% (active)
COc1ccc2nc(N3C(=O)C(O)=C(C(=O)c4ccco4)C3c3ccco3)sc2c1 (configuration not stated)	3.47%
CCCC(O)(CCC)C(=O)NN(C(=O)CCl)c1cccc(C)c1	4.46%
COc1ccc(CC(=O)OC(C)C(=O)Nc2ccc(S(N)(=O)=O)cc2)cc1 (configuration not stated)	-1.19%
Cc1ccc2nc(N3C(=O)C(O)=C(C(=O)c4ccco4)C3c3cccc(O)c3)sc2c1 (configuration not stated)	51.9% (active)
O=S(=O)(Nc1ccccc1N1CCOCC1)c1ccc(Cl)s1	-0.68%
Cc1cccc(NC(=O)c2nc(S(=O)(=O)Cc3ccccc3)ncc2Cl)c1	45.5%
c1ccc(CCN2CN=C(Nc3nc4ccccc4o3)NC2)cc1	13.5%
S=c1[nH]ccn1-c1ccc(Cl)cc1	-16.2%
COc1ccc(NC(=O)C2=C(C)NC(=O)NC2c2ccccc2[N+](=O)[O-])cc1 (configuration not stated)	-10%
Cc1cc(C)c2nc3nc(C)cc(C)c3c(N)c2c1	90.7% (active)
CCc1ccc(NC(=O)CC2C(=O)NCCN2C(=S)Nc2ccccc2)cc1 (configuration not stated)	-42.6%
CCOC(=O)CN1CCC(c2ccccc2)CC1	-2.05%
O=C(Nc1nnc(C2=COCCO2)o1)c1ccc([N+](=O)[O-])s1	-4.65%
CCCOc1cccc(C(=O)Nc2nnn(CCC)n2)c1	-20.2%
C[C@@H]1CN([C@H](C)CO)C(=O)CCCn2nncc2CO[C@@H]1CN(C)C(=O)OCc1ccccc1	-0.52%

SMILES	inhibition
CCN(C(=O)CSc1ncnc2c1cnn2-c1ccccc1)C1CCS(=O)(=O)C1 (configuration not stated)	4.09%
CC(C)CCOc1ccc(C(=O)Nc2cc(S(=O)(=O)N3CCOCC3)ccc2N2CCOCC2)cc1	19.1%
Cc1cc(OCCCC(=O)Nc2cc(S(=O)(=O)N3CCOCC3)ccc2N2CCOCC2)ccc1Cl	62.5% (active)
O=C(NNC(=S)NCCCN1CCOCC1)c1ccncc1	1.88%
COc1ccc(C(=O)NC(=S)Nc2ccc(Cl)cn2)cc1OC	-25.3%
c1ccc(C(=NNc2nc3ccccc3s2)c2ccccn2)cc1	-36.8%
O=C(Nc1cccn(Cc2c(Cl)cccc2Cl)c1=O)c1ccc(Cl)cc1	-7%
Cc1cc(C)c(C#N)c(SCS(=O)c2ccc(C(C)(C)C)cc2)n1 (configuration not stated)	1.43%
CCn1nc(C)c(NC(=O)/C=C/c2ccc(OC)c(COc3ccc(Br)cc3)c2)c1C	30.8%
COc1ccc(/C=C2\SC(=S)N(CCC(=O)N3CCOCC3)C2=O)cc1OC	-7.34%
Cc1nonc1C1CCCN1Cc1nc(-c2ccc(F)cc2F)oc1C (configuration not stated)	17.3%
COCCCNC(=O)C1CCC(CNS(=O)(=O)c2ccc(OC)cc2)CC1 (configuration not stated)	5.65%
CNC(=O)/C(=C\C=C\c1ccccc1)NC(=O)c1ccc([N+](=O)[O-])cc1	4.28%
CC(C)c1cc(C(=O)N(C)C2CCCN(Cc3ccccc3F)C2)n(C)n1 (configuration not stated)	-12.1%
CC1CCN(C(=S)NC2CC3CCC2C3)CC1 (configuration not stated)	18.3%
COc1cc(C2C(C#N)=C(N)Oc3n[nH]c(-c4ccccn4)c32)cc(OC)c1OC (configuration not stated)	52.2% (active)
CC(O)c1ccc(OCCN(C)c2ccccn2)cc1 (configuration not stated)	-5.71%
COc1cccc(-n2c(SCC(=O)NC3CCS(=O)(=O)C3)nc3ccccc3c2=O)c1 (configuration not stated)	3.38%
O=C(O)CC/C(=C\c1cc2c(cc1Br)OCO2)c1nc2ccccc2s1	8.13%
Cc1ccc(NS(=O)(=O)c2cccs2)cc1S(=O)(=O)N1CCCCCC1	122% (active)
FC(F)(F)c1cc(-c2ccco2)nc(NCc2ccc(Cl)cc2)n1	-24.6%
CCC(C)C(NC(=O)C1CCC(=O)N1C(=O)OCc1ccccc1)C(=O)NC(C(=O)N1CCCC1C(N)=O)C(C)CC (configuration not stated)	2.28%
CCOc1ccc(NC(=O)Nc2cc(C)ccc2OC)cc1	54.1% (active)

SMILES	inhibition
O=[N+]([O-])c1ncc(Br)cc1Nc1ccccc1	17.9%
CCc1ccc(S(=O)(=O)NCC(O)COc2ccc(OC)cc2)cc1 (configuration not stated)	-4.68%
O=[N+]([O-])c1ccc(NS(=O)(=O)c2ccccc2)c(Cl)c1	55.9% (active)
O=C(CCC(=O)OCC(F)(F)C(F)F)NCc1ccccc1	108% (active)
CCCc1cc(=O)n2[nH]c(C)c(-c3ccc(Cl)cc3)c2n1	13.7%
C/C(=N\Nc1ccccc1)c1cccs1	-0.14%
CN(C)CCCN(Cc1cc2cc3c(cc2[nH]c1=O)OCCO3)C(=O)NC1CCCCC1	-6.7%
O=C(NNS(=O)(=O)c1ccc(F)cc1)c1ccc([N+](=O)[O-])cc1Cl	0.78%
CC(=O)n1cc([C@H]2C=C(C(=O)N3CCOCC3)O[C@@H](OCc3ccc(CO)cc3)C2)c2ccccc21	-5.43%
COc1ccc(OC)c(CNC(=O)Cn2nc(C)c3c(C)n(-c4ccc(C)cc4)nc3c2=O)c1	9.58%
NC(=O)CSC1=Nc2ccccc2C2=NC(CCC(=O)NCc3ccc(F)cc3)C(=O)N12 (configuration not stated)	15.6%
Cc1c(Br)ccc(NC(=O)COc2ccccc2C(N)=O)c1C	-2.05%
O=C(CSC1=Nc2ccccc2C2=NC(c3ccccc3)C(=O)N12)NCC1CCCO1 (configuration not stated)	10.2%
C=C(C)CNC(=S)N/N=C/c1ccccc1OCC(=O)O	-10.5%
Cc1c(NC(=O)c2coc(=O)c(Br)c2)c(=O)n(-c2ccccc2)n1C	-18.5%
COc1cc(-c2nnc(NC(=O)C3=COCCO3)o2)cc(OC)c1OC	-9.37%
O=C(c1nnc(-c2ccc(Cl)cc2)o1)C1CCCC1	1.38%
CCc1ccc(C(=O)NC(=S)Nc2ccccc2N2CCOCC2)cc1	125% (active)
Fc1ccccc1CNC(=S)Nc1ccc(Cl)cc1	66% (active)
O=C(NC(=S)Nc1ccccc1N1CCCCC1)c1ccc(F)cc1	-90.3%
CCNC(=O)CC1C(=O)N(c2ccc(F)cc2)C(=O)N1CCc1sccc1C (configuration not stated)	3.16%
Cc1cc2c(cc1C)NC(c1ccccn1)C1=C(CC(C)(C)CC1=O)N2 (configuration not stated)	7.43%
COc1ccc(N=C2C=CC(=O)O2)cc1	11.2%
